Laboratory results reported in PubChem BioAssay AID932 (The Scripps Research Institute Molecular Screening Center, 2007).
Hit rate of the full screen: of about 200,000 compounds, about 5,100 (2.5%) were called active.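 The calls were made as follows: active = activation above the screen-wide mean activation plus 3 SD (cut at about 130% in these data); inactive = the rest.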 For the sample, actives were picked, then their nearest neighbours and some compounds at random.

Test: potentiators of IFN-gamma driven STAT1 reporter – cell-based, HTS, luciferase reporter, primary screen (AID 932);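 also: raw ratio to IFN-gamma control signal so 100% means no change and 0% no light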
Settings: NIH 3T3 STAT1-luciferase reporter, luminescence, at 5.5 µM, stronger effect = higher value, 100% = IFN-gamma alone, no compound

Activation (% of control), inactive:
Cc1ccc(C)c2[nH]c(=O)c(CCNC(=O)c3cccs3)cc12 102%, O=C(/C=C/c1ccccc1)c1ccoc1 98%, COc1cc(C(=O)OCc2ccc([N+](=O)[O-])cc2)cc(OC)c1OC 104%, Cc1ccc(OCC(=O)Nn2cnc3ccccc32)cc1 104%, N/C(=N\OC(=O)CC1CCCCC1)c1ccccc1 116%, COCCOCCn1cnc2ccccc21 104%, CC(C)C(=O)Nc1cccc(C(=O)Nc2ccc3c(c2)OCO3)c1 120%, Cc1nnc(SCC2=C(C(=O)O)N3C(=O)C(NC(=O)Cn4nc(C)c(Cl)c4C)C3SC2)s1 (centres undefined) 99.2%, CN(Cc1nc2ccc(F)cc2[nH]1)Cc1nc(CC2CC2)no1 107%, O=C(CN1CCCCC1)Nc1ccccc1Cl 103%, COC1=CCC2([N+](=O)[O-])CN(CC(=O)O)CC1([N+](=O)[O-])C2 (centres undefined) 106%, Cc1nc2ccccc2cc1C(=O)N/N=C/c1ccc([N+](=O)[O-])cc1 93.6%, c1ccc(CCc2nc(-c3ccncc3)no2)cc1 117%, Cc1cccc(C)c1N1CCN(S(=O)(=O)N2CCCCC2)CC1 96.7%, O=C(c1cccs1)n1nc(NCc2ccccc2)nc1NCc1ccccc1 107%, O=C(CC(=O)N/N=C\c1ccc(F)cc1)NCCc1ccccc1 100%, Cc1[nH][nH]c(=O)c1C(c1ccc2c(c1)OCO2)c1c(C)[nH][nH]c1=O 101%, O=C(O)c1ccc(NS(=O)(=O)c2ccc3c(c2)C(=O)c2cc(S(=O)(=O)Nc4ccc(C(=O)O)cc4)ccc2-3)cc1 95.5%, O=C(CCCc1ccccc1)NCc1ccccc1 108%, CCOC(=O)c1ccc2c(c1)nc(SCC(=O)NC(C)C)n2CC 103%, CCc1ccc(NC(=O)CC2C(=O)NCCN2C(=S)Nc2ccccc2)cc1 (centres undefined) 100%, Cc1ccccc1OCC(O)CN1CCN(c2ccccn2)CC1 (centres undefined) 104%, COc1ccc2ccccc2c1CNc1nnnn1C 99.2%

Activation (% of control), active:
COc1ccc2nc(Nc3nc(-c4ccncc4)cs3)sc2c1 140%, CCCCOC(=O)c1[nH]c(C)c(C(=O)OC)c1C 134%, O=C(Nc1ccc2c(c1)CCC2)c1ccc(Br)s1 165%, CCCC(=O)N1c2ccc(-c3csc(N)n3)cc2CC1C (centres undefined) 150%, COc1ccc2nc(SCc3ccccc3)nc(C)c2c1 188%, Cc1nonc1C(=O)N/N=C/c1ccc(O)cc1 135%
